Experimental data taken from PubChem BioAssay AID485270 (The Scripps Research Institute Molecular Screening Center, 2010).
Hit rate of the full screen: of about 330,000 compounds, about 5,800 (1.8%) were called active. Cut-off read from the data, not from the text of the source: active = inhibition mostly above about 38% (no sharp cut-off); inactive = mostly below about 40%. Many of the other results were omitted from the sample, so actives are more common in it than they were.

Biological target: Orexin/Hypocretin receptor type 1 (Homo sapiens) (UniProt O43613)
Experiment: blocks the human orexin 1 receptor (AID 485270);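 note: 0% = agonist challenge alone and 100% = reference antagonist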
Details: OX1R-expressing cells, FRET antagonist read-out; at 6.6 µM; active compounds read high

Orexin/Hypocretin receptor type 1 (Homo sapiens), sequence (O43613 whole entry, looked up): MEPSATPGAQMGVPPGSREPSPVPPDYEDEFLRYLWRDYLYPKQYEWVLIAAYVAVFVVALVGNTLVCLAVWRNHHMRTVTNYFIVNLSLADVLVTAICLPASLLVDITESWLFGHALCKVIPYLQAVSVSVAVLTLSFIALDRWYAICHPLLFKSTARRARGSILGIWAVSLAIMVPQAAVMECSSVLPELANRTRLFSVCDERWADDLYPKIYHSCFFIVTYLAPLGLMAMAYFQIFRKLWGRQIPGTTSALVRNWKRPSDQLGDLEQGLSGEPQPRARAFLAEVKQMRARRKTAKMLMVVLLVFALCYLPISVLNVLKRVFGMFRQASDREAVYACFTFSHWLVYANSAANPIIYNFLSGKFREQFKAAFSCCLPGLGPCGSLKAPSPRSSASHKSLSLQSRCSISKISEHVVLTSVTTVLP

SMILES	inhibition
O=C(CSc1ncn[nH]1)Nc1ccc(Br)cc1Br	5.47% (inactive)
COc1ccccc1N1CC(C(=O)Nc2ccc(S(=O)(=O)N3CCOCC3)cc2)CC1=O (stereo not drawn)	91.1% (active)
CC[C@]12c3[nH]c4ccc(Cl)cc4c3CCN1C(=O)[C@@H](CC(=O)NCCCOC)C[C@@H]2C(=O)N1CCN(C(=O)c2ccco2)CC1	1.35% (inactive)
O=C(c1ccco1)N1CCN(C(=O)C2CCCN(S(=O)(=O)c3cccc4nsnc34)C2)CC1 (stereo not drawn)	59.8% (active)
CC(OC(=O)c1c(F)cccc1F)C(=O)NCCC1=CCCCC1 (stereo not drawn)	6.17% (inactive)
CCOc1cc(/C=C(\C#N)c2nc(-c3cccs3)c(NC(C)=O)s2)ccc1O	65.7% (active)
COc1ccc(C(=O)Nc2cc(S(=O)(=O)N3CCCC3)ccc2Cl)cc1	16.2% (inactive)
COc1ccc(OCC(=O)NNC(=O)C2CCC2)cc1	-2.24% (inactive)
Cc1csc(=O)n1CC(=O)Nc1ccc(S(C)(=O)=O)cc1	7.39% (inactive)
O=c1c2cc(-c3ccccc3)sc2nc2n1N=C(c1cccs1)CS2	49.2% (active)
CCC1(CC)Cc2ccccc2-c2nc3ccccc3c(=O)n21	8.19% (inactive)
CCC(CO)Oc1cc(NCc2ccccc2)c2ncn(C3CCCC3)c2c1 (stereo not drawn)	12.8% (inactive)
CCN(C[C@H]1N[C@@](CC)(C(=O)OC)[C@H]2C(=O)N(Cc3ccccc3)C(=O)[C@@H]12)S(=O)(=O)c1ccc(C(F)(F)F)cc1	5.19% (inactive)
CC(CNC(=O)Cn1cnc2c(OCc3ccccc3)ncnc21)c1ccccc1 (stereo not drawn)	3.56% (inactive)
O=C(COc1cccnc1[N+](=O)[O-])Nc1ccc(Cl)cc1F	9.99% (inactive)
Cc1cccn2c(=O)c3cc(C(=O)NCCN4CCOCC4)c(=N)n(Cc4cccnc4)c3nc12	69.1% (active)
COC(=O)c1ccc(NC(=O)c2ccccc2NS(=O)(=O)c2ccccc2)cc1	27% (inactive)
Cc1ccc(NS(=O)(=O)c2c(C)[nH]c(C)c2C(=O)N2CCCCC2)c(C)c1	21.7% (inactive)
C[C@H](NC(=O)c1ccccc1Cl)C(=O)OCC(=O)N1CCN(c2ccccc2)CC1	3.17% (inactive)
COc1cc2c(-c3ccc4c(c3)OCO4)c(-c3ccsc3)oc(=O)c2cc1OC	16.2% (inactive)

SMILES	inhibition
CCOC(=O)c1c(C)nc2c(c1C)c(=O)oc1ccccc12	4% (inactive)
CCN(CC)C(=O)[C@H]1CC(CC(=O)NCc2ccco2)C(=O)N2CCc3c([nH]c4ccccc34)[C@]12C (stereo partly drawn)	6.65% (inactive)
CC1CN(C(=O)c2ccccc2NS(=O)(=O)c2cccc([N+](=O)[O-])c2)CC(C)O1 (stereo not drawn)	27.1% (inactive)
COc1ccccc1N(CC(=O)N1CCCCC1)S(=O)(=O)c1ccccc1	13.9% (inactive)
O=C(c1ccc2c(c1)OCO2)N1CCOCC1	14.4% (inactive)
Cn1nnnc1SCC(=O)Nc1sccc1C(N)=O	-1.46% (inactive)
COC(=O)[C@@]1(C)[C@H]2C(=O)N(Cc3ccccc3)C(=O)[C@H]2[C@H]2CN=C(SCC3CC3)N21	4.86% (inactive)
Cc1c(C(=O)N2CC(C)OC(C)C2)sc2nc(-c3ccccc3)cn12 (stereo not drawn)	19.5% (inactive)
COC(=O)c1ccc(CNC(=O)c2ccc(S(=O)(=O)N3CCCCCC3)cc2)cc1	13.9% (inactive)
O=C(Nc1ccccc1Cl)/C(Cl)=C(\Cl)S(=O)c1ccccc1 (stereo not drawn)	87.9% (active)
Cc1cccc(NC(=O)CSc2nc3[nH]ncc3c(=O)[nH]2)c1	10.4% (inactive)
O=[N+]([O-])c1cc(C(F)(F)F)ccc1NN=C1CCCC1	9.21% (inactive)
CC1(C)C[C@H]2C3=CCC4[C@@]5(C)CC[C@H](O)[C@](C)(CO)C5CC[C@@]4(C)[C@]3(C)C[C@@H](O)[C@@]2(CO)[C@@H](O)[C@@H]1O (stereo partly drawn)	6.35% (inactive)
COc1cccc(/C=N/Nc2ncc(C(F)(F)F)cc2Cl)c1O	9.55% (inactive)
COc1ccc(C(=O)NCC(=O)N/N=C/c2ccc([N+](=O)[O-])o2)cc1OC	40% (inactive)
CC(C)(C)NC(=O)CN(C(=O)c1ccc(Cl)nc1)c1cccc2ccccc12	9.37% (inactive)
O=C(OCC(=O)N1CCCCC1)c1ccc(OC(F)(F)F)cc1	10.9% (inactive)
Cc1ccnc(-n2sc3ccccc3c2=O)n1	15.6% (inactive)
Cc1ccc(CNC(=O)c2ccc3c(c2)S(=O)(=O)c2ccccc2C3=O)cc1	61.7% (inactive)
COc1ccc(Br)cc1CN(C)CC(=O)Nc1cc([N+](=O)[O-])ccc1OC	12.8% (inactive)

SMILES	inhibition
O=C(CCS(=O)(=O)c1cccc2nsnc12)N1CCN(c2ccccc2F)CC1	73% (active)
Cc1cc(-c2ccc(C)c(S(=O)(=O)NC(C)Cc3ccco3)c2)on1 (stereo not drawn)	46% (active)
CCN1C(=O)/C(=C2\SC(N3CCCCC3)=NC2=O)c2ccccc21	42.2% (active)
O=C(CN1C(=O)NC2(CCOc3ccccc32)C1=O)Nc1cccc([N+](=O)[O-])c1 (stereo not drawn)	7.29% (inactive)
O=C(Cc1ccccc1)N1CCN(S(=O)(=O)c2ccc([N+](=O)[O-])cc2)CC1	88.8% (active)
O=C(NCC1CC1)c1onc(CSc2ccccc2)c1C(=O)NCC1CC1	28.4% (inactive)
COc1ccc2sc(-c3ccc(S(C)(=O)=O)cc3)c(-c3ccc(C(N)=O)cc3)c2c1	8.78% (inactive)
Oc1ccc(N=Cc2sc3ccccc3c2Cl)cc1	36.6% (inactive)
Cc1[nH]n(C)c(=O)c1C(=O)c1c(-c2c(Cl)cccc2Cl)noc1C	38.8% (inactive)
Cc1ccc(C(=O)N/C(=C/c2ccc(-c3cccc([N+](=O)[O-])c3)o2)C(=O)NCCCN(C)C)cc1	63.9% (active)
COc1ccc(CCNC(=O)c2cc3sccc3n2C)cc1OC	20.4% (inactive)
COc1ccc(S(=O)(=O)N2CCOCC2)cc1NC(=O)CSc1nnc(NC2CC2)s1	5.24% (inactive)
COc1ccc(Cc2nnc(SCC(=O)Nc3ccc(C)c(Cl)c3)[nH]c2=O)cc1	27% (inactive)
COC(=O)N/N=C/c1c[n+]([O-])c2ccccc2[n+]1[O-]	101% (active)
C=CCn1c(SCc2cc(C(=O)OC)c(C)o2)nnc1-c1ccncc1	18.3% (inactive)
O=C(CN1C(=O)S/C(=C\c2ccccc2F)C1=O)NCCCn1ccnc1	20.4% (inactive)
CC(C)NC(=O)Nc1cccc2c1O[C@@H](CN(C)S(=O)(=O)c1ccc(F)cc1)[C@@H](C)CN([C@H](C)CO)C2=O	3.93% (inactive)
CN1C(=O)/C(=N/OC(=O)c2ccccc2Br)c2ccccc21	14% (inactive)
